# Where “and” joins values, the source holds several entries; their conditions need not be identical. Equal values may be shown once. Records with an inconclusive call do not appear. Calls of active or inactive are those of the source. Rule as the data show it, unless noted: active = parasite load remaining mostly below about 12% (no sharp cut-off); inactive = mostly above about 10%.
# What was measured:
# [1] = liver-stage malaria parasite growth inhibition, primary screen, cell-based, HepG2, luciferase luminescence, HepG2 viability (AID 624349);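 also: 100% = mean of DMSO negative control wells on the same plate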; details: P. berghei liver stage in HepG2, luciferase luminescence, concentration not given here; parasite load remaining: stronger effect = lower value; viability: measured here: HepG2 viability without parasites
# [2] = differential killing of epithelial or mesenchymal cells, primary screen, imaging, PC-3E GFP, TEM4-18 mCherry, co-culture (AID 1345086;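 active = compounds killing one labelled cell type while sparing the other, by normalised counts and ratio limits, not self-fluorescent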;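 as to all read-outs here: cells exposed to compound for 72 h before imaging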;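 as to red/green cell ratio (normalised): normalised mesenchymal count divided by normalised epithelial count so high means epithelial killing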); details: imaging cell counts, at 1 µM; for red/green cell ratio (normalised): actives lie on both sides, counts scaled to control wells, 1 = unselective
# [3] = growth inhibition of DIPG glioma cells, dose response, cell-based, SU-DIPG-XVII, MIPE5.0, CellTiter-Glo, qHTS (AID 1347060; cut-off not given, nearly all actives have AC50 up to about 26 µM;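 as to AC50: cells exposed to compound for 48 hours before viability readout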); details: SU-DIPG-XVII viability, CellTiter-Glo ATP luminescence
# [4] = growth inhibition of DIPG glioma cells, dose response, cell-based, SU-DIPG-XIII, MIPE4.0, CellTiter-Glo, qHTS (AID 1347061; cut-off not given, nearly all actives have AC50 up to about 37 µM;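 also: cells exposed to compound for 48 hours before readout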); details: SU-DIPG-XIII viability, CellTiter-Glo ATP luminescence
# [5] = growth inhibition of DIPG glioma cells, dose response, cell-based, JHH-DIPG-1, MIPE4.0, CellTiter-Glo, qHTS (AID 1347062; cut-off not given, nearly all actives have AC50 up to about 27 µM); details: JHH-DIPG-1 viability, CellTiter-Glo ATP luminescence
# [6] = growth inhibition of DIPG glioma cells, dose response, cell-based, SU-DIPG-XIII, MIPE5.0, CellTiter-Glo, qHTS (AID 1347064; cut-off not given, nearly all actives have AC50 up to about 23 µM;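 as to AC50: cells exposed to compound for 48 hours before the viability read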); details: SU-DIPG-XIII viability, CellTiter-Glo ATP luminescence
# [7] = viability loss in pontine glioma line – cell-based, SU-DIPG-XXV, MIPE5.0, CellTiter-Glo, qHTS, dose response (AID 1347065; cut-off not given, nearly all actives have AC50 up to about 26 µM;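 also: cells exposed to compound for 48 hours before ATP readout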); details: CellTiter-Glo ATP luminescence
# [8] = SU-DIPG-VI glioma cell viability, MIPE4.0 library, CellTiter-Glo luminescence, qHTS (AID 1347066; cut-off not given, nearly all actives have AC50 up to about 30 µM;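 also: cells exposed to compound for 48 hours before readout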); details: CellTiter-Glo ATP luminescence
# [9] = JHH-DIPG-1 glioma cell viability, MIPE5.0 library, CellTiter-Glo luminescence, qHTS (AID 1347067; cut-off not given, nearly all actives have AC50 up to about 26 µM;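 also: cells exposed to compound for 48 hours before readout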); details: JHH-DIPG-1 glioma viability, CellTiter-Glo ATP luminescence
# [10] = SU-DIPG-XXV glioma cell viability, MIPE5.0 library, qHTS (AID 1347068; cut-off not given, nearly all actives have IC50 up to about 30 µM;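 as to IC50: cells exposed to compound for 48 hours before viability readout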)
# [11] = sensitizers of A549 cells to miR-34 induction, primary screen, imaging, A549 dox-inducible miR-34, nuclei and caspase counts (AID 1347080;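 active = compounds whose cell count with miR-34 switched on is under 0.7 times the count with it off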); details: A549 miR-34 inducible, Hoechst nuclei count, 48 h
# [12] = biological target: NAD(+) hydrolase SARM1 (Homo sapiens) (UniProt Q6SZW1); assay: SARM1 TIR NADase inhibitors, cell lysate, NAD-Glo luminescence (AID 1508614;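 active = compound whose remaining NAD level is above about 45 nM, limit read from the data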;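 also: higher remaining NAD means stronger inhibition of SARM1 NADase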); details: SAM-TIR HEK293T lysate NADase, at 1 µM, stronger effect = higher value
# [13] = survival rescue of mitochondrial mutant cells in low glucose, primary screen, MELAS cybrids, Rieske KO mouse fibroblasts, CellTiter-Glo (AID 1508586;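 active = mean z-score across replicates of 1.96 or higher in either the MELAS or the Rieske mutant cell line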;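 also: z relative to plate mean and SD of compound and empty wells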)
# [14] = viability rescue of complex I mutant cybrids, primary screen, cell-based, galactose medium, ATP luminescence (AID 1645843;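 active = z-score of at least 1.8 in each of two replicates, scored against plate mean and spread of sample wells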;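 also: positive z means more ATP and so rescue of galactose-driven cybrid death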); details: complex I mutant cybrid cells, 72 h, stronger effect = higher value
# [15] = circadian clock period modulators, cell-based, LOPAC library, luminescence reporter (AID 2774; call rule not given here;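 also: values are relative to mean of DMSO wells on each plate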); details: circadian reporter cells, at 7 µM, actives lie on both sides
# [16] = tested on: Hepatitis C virus NS3 helicase; assay: HCV NS3 helicase inhibitors, primary screen, biochemical, fluorescence polarization, LOPAC1280 library (AID 687035; in the data active = inhibition above about 37%); details: Purified HCV NS3 helicase, Cy5-dT15 ssDNA binding fluorescence polarization; stronger effect = higher value; concentration not given here
# [17] = Cy5 fluorescence quenching or enhancement artefacts, artefact control for HCV NS3 helicase inhibitor project, biochemical, LOPAC1280 (AID 687037; call rule not given here); details: Cy5-DNA-NS3h complex fluorescence interference counterscreen
# [18] = growth inhibition of DIPG glioma cells, dose response, cell-based, SU-DIPG-IV, MIPE4.0, CellTiter-Glo, qHTS (AID 1347063; cut-off not given, nearly all actives have AC50 up to about 30 µM;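 also: compound exposure lasted 48 hours before the viability readout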); details: SU-DIPG-IV viability, CellTiter-Glo ATP luminescence
# [19] = phospholipid biosynthesis inhibitors in animal cells, primary screen, cell-based, LOPAC library, screen 4 (AID 1347384; call rule not given here); details: phospholipid biosynthesis inhibition screen, at 10 µM
# [20] = measured here: epithelial PC-3E GFP cell survival
# [21] = measured here: mesenchymal TEM4-18 mCherry cell survival
# [22] = stronger effect = lower value, cell number ratio, induced over uninduced
# [23] = measured here: relative caspase fold change +Dox/-Dox
# [24] = measured here: total cells with miR-34 induction, stronger effect = lower value
# [25] = measured here: total cells without miR-34 induction
# Chain of NAD(+) hydrolase SARM1 (Homo sapiens) (Q6SZW1 whole entry, looked up): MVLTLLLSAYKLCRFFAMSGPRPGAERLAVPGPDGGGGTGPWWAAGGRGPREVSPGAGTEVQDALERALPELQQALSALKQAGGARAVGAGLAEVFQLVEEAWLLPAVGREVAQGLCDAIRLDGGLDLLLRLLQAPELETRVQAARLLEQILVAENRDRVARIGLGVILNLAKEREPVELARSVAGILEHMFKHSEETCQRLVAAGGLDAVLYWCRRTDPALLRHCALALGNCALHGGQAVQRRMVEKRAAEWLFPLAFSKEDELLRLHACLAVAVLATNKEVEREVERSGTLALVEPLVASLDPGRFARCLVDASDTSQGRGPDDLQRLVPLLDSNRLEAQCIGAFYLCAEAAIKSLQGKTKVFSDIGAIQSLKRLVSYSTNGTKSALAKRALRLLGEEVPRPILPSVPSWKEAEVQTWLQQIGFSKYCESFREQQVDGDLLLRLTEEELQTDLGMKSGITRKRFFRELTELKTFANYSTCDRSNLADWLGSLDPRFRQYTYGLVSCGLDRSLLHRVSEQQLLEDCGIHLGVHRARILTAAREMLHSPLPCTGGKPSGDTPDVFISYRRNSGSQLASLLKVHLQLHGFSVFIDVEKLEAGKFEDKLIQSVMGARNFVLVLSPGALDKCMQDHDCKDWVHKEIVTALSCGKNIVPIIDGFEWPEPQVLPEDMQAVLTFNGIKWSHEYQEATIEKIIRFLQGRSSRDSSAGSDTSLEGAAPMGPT
smiles,measurement,setting,value
OC[C@@H](O)[C@@H](O)[C@H](O)[C@@H](O)CO,parasite load remaining,[1],34.8% (inactive)
same,viability,[1],97.5%
same,red/green cell ratio (normalised),[2],1.05 (inactive)
same,normalised cell number,[2]; [20],1.02
same,normalised cell number,[2]; [21],1.06
same,outcome,[3],inactive
same,outcome,[4],inactive
same,outcome,[5],inactive
same,outcome,[6],inactive
same,outcome,[7],inactive
same,outcome,[8],inactive
same,outcome,[9],inactive
same,outcome,[10],inactive
same,fold change,[11]; [22],0.939 (inactive)
same,fold change,[11]; [23],3.07
same,cell count,[11]; [24],11500
same,cell count,[11]; [25],12200
same,remaining NAD,[12],10 nM (inactive)
CC[C@]1(O)CC2CN(CCc3c([nH]c4ccccc34)[C@@](C(=O)OC)(c3cc4c(cc3OC)N(C)[C@H]3[C@@](O)(C(=O)OC)[C@H](OC(C)=O)[C@]5(CC)C=CCN6CC[C@]43[C@@H]65)C2)C1 (stereo partly specified),parasite load remaining,[1],45.7% (inactive) and 54.9% (inactive)
same,viability,[1],113% and 91%
same,red/green cell ratio (normalised),[2],1.24 (inactive)
same,normalised cell number,[2]; [20],0.16
same,normalised cell number,[2]; [21],0.2
same,AC50,[3],20.9 nM (active)
same,AC50,[6],83.3 nM (active)
same,AC50,[7],14.8 nM (active)
same,AC50,[9],46.8 nM (active)
same,IC50,[10],3320 nM (active)
same,fold change,[11]; [22],1.13 (inactive) and 1.04 (inactive)
same,fold change,[11]; [23],2.66 and 1.23
same,cell count,[11]; [24],1730 and 1930
same,cell count,[11]; [25],1530 and 1860
same,z-score,"[13]; MELAS cybrid survival, CellTiter-Glo 48 h, stronger effect = higher value",-2.11 (inactive)
same,z-score,"[13]; Rieske KO mouse fibroblast survival, CellTiter-Glo 72 h",1.21
same,z-score,[14],-1.85 (inactive)
CC1=C(C(=O)O)N2C(=O)[C@@H](NC(=O)C(N)c3ccccc3)[C@H]2SC1 (stereo partly specified),period change,[15],0.02 h (inactive)
same,parasite load remaining,[1],96% (inactive) and 49.4% (inactive)
same,viability,[1],72.1% and 86.5%
same,inhibition,[16],-4% (inactive)
same,fluorescence ratio (interference),[17],0.9 (inactive)
same,red/green cell ratio (normalised),[2],1.15 (inactive)
same,normalised cell number,[2]; [20],1.06
same,normalised cell number,[2]; [21],1.23
same,outcome,[4],inactive
same,outcome,[5],inactive
same,outcome,[18],inactive
same,outcome,[8],inactive
same,fold change,[11]; [22],1.03 (inactive) and 0.832 (inactive)
same,fold change,[11]; [23],1.45 and 2.29
same,cell count,[11]; [24],10100 and 11100
same,cell count,[11]; [25],9800 and 13300
same,outcome,[19],inactive
same,z-score,[14],0.41 (inactive)
CC1CC2C3CCC4=CC(=O)C=C[C@]4(C)[C@@]3(F)[C@@H](O)C[C@]2(C)[C@@]1(O)C(=O)CO (stereo partly specified),period change,[15],-0.45 h (inactive)
same,parasite load remaining,[1],123% (inactive)
same,viability,[1],71.5%
same,inhibition,[16],-1% (inactive)
same,fluorescence ratio (interference),[17],1 (inactive)
same,red/green cell ratio (normalised),[2],1.04 (inactive)
same,normalised cell number,[2]; [20],1.32
same,normalised cell number,[2]; [21],1.37
same,outcome,[4],inactive
same,outcome,[5],inactive
same,outcome,[18],inactive
same,outcome,[8],inactive
same,fold change,[11]; [22],0.94 (inactive)
same,fold change,[11]; [23],1.79
same,cell count,[11]; [24],7510
same,cell count,[11]; [25],7990
same,outcome,[19],inactive
same,z-score,[14],1.44 (inactive)

# From PubChem BioAssay
